In all, about 320,000 compounds went through this assay and about 22,000 (6.9%) were called active. Roughly 27% stayed inconclusive and do not appear here. The sample as a whole holds a higher share of actives than the screen did. Unmarked numbers belong to inactive results. Calls come from the whole dose curve; as a rule, active = well fitted inhibition curve with a large enough effect; inconclusive = small, poorly fitted or top-dose-only effect, or another doubt; inactive = no such curve, though single readings can be large or run the other way.
Experiment: Primary qHTS for delayed death inhibitors of the malarial parasite plastid, 96 hour incubation
Settings: P. falciparum luciferase reporter growth; series mostly up to 28.7 µM; activity change, negative = inhibition: at the top concentration
Source text: The goal of this screen is to discover new antimalarial compounds that act by inhibiting the development of the apicoplast in the malarial parasite Plasmodium falciparum. The biochemical processes that make this organelle essential for erythrocytic stage parasites are not well understood. However, antibiotics such as azithromycin and tetracycline, which target the apicoplast translational machinery, have a potent antimalarial effect.
We have developed a cell-based assay that measures parasite growth based on the expression of an integrated copy of a firefly luciferase reporter. To detect small molecules that cause this "delayed death" phenotype, erythrocytes infected with the luciferase-expressing parasites were incubated with compounds for either one or two generations, corresponding to 48 and 96 hours, respectively. Compounds that inhibit parasite growth in the second generation, but not the first, should be enriched in antimalarials that target the apicoplast. Growth inhibition is detected by a decrease in luciferase activity.
Assay Provider: David Fidock and Eric Ekland, Columbia University
Keywords: NIH Roadmap, MLPCN, MLI, MLSMR, qHTS, NCGC, qHTS, malaria, luciferase, viability
Four microliters of infected erythrocytes (2% hematocrit, 0.05% parasitemia final concentration) in culture medium were dispensed and the plates incubated for 96 hours at 37 C in 5% CO2. Two microliters of luciferase detection reagent was added and luminescence was detected by a ViewLux (PerkinElmer) reader.
% is set by controls: 0 for no effect and ±100 for the full control effect; potency is the fitted concentration of half-maximal effect.

Row | SMILES | activity change, negative = inhibition [%] | Potency
1 | COC(=O)c1ccc(-n2cnc3ccccc32)nc1 | 0 | 
2 | O=C(NNC(=O)c1ccco1)Nc1ccccc1 | 0.862 | 
3 | COC(=O)CN1C(=O)C(C)(C)Oc2ccc(C(=O)Nc3cccc(OC)c3)cc21 | 7.01 | 
4 | COC(=O)c1cc2c(N)c(C(=O)c3ccc(Cl)cc3)sc2nc1C(OC)OC | -24.3 | 
5 | O=C(c1c(F)cccc1Cl)N1CCN(c2ccccn2)CC1 |  | inactive
6 | COc1ccc(C(=O)NCC2CCCN2S(=O)(=O)c2cccs2)cc1OC (stereo unspecified) | -4.53 | 
7 | O=[N+]([O-])c1ccc(Sc2n[nH]c(-c3ccco3)n2)nc1 | 219 | 
8 | COc1cccc(N2CCN(CC(=O)Nc3ccnn3C3CCCC3)CC2)c1 | -13.9 | 
9 | COC(=O)c1ccc(S(=O)(=O)NCc2ccccc2)n1C | 70.9 | 
10 | CCC(=O)N1c2ccc(S(=O)(=O)NCc3ccco3)cc2CC1C (stereo unspecified) | 100 | 
11 | O=C(OCc1ccccc1)c1ccc(O)cc1 | 17.2 | 
12 | CCOC(=O)c1c(C)[nH]c(C)c1S(=O)(=O)NCCCc1ccco1 | -4.17 | 
13 | Cc1ccc(NC(=O)COC(=O)C2C3CC4OC(=O)C2C4C3)cc1Cl (stereo unspecified) | 0.766 | 
14 | O=c1c2ccccc2cnn1Cc1n[nH]c(=S)n1-c1ccccc1F | 24.1 | 
15 | COc1ccc(N2CC(NS(=O)(=O)c3ccc4ccccc4c3)CC2=O)cc1 (stereo unspecified) | 31.1 | 
16 | Cc1sc2ncn(CC(=O)NCCCC(=O)N(C)Cc3ccccc3)c(=O)c2c1C | 8.23 | 
17 | O=C(NCCCn1ccnc1)c1cc2c(s1)CCCC2 | 13.7 | 
18 | O=C(N/N=C/c1ccco1)c1csc2c1CCCC2 | 1.77 | 
19 | C[N+](C)(CCCCCC[N+](C)(C)CCCN1C(=O)c2cccc3cccc(c23)C1=O)CCCN1C(=O)c2cccc3cccc(c23)C1=O |  | 0.233 µM (active)
20 | CCc1ccc(-c2nn(-c3ccccc3C)cc2C(=O)N2CCN(C3CCS(=O)(=O)C3)CC2)cc1 (stereo unspecified) | -29 | 
21 | Cc1cc(NC(=O)CSc2nnnn2-c2ccc(F)cc2)no1 | 11.3 | 
22 | O=C(c1cc(-c2ccc(O)cc2)on1)N1CCOCC1 | 276 | 
23 | CN(C)S(=O)(=O)c1ccc(N/C=C(\[N+](=O)[O-])S(=O)(=O)c2ccccc2)cc1 | 49.1 | 
24 | CCOC(=O)NN1C(=O)c2ccccc2NC1c1cccc(O)c1 (stereo unspecified) | 18.3 | 
25 | Cc1ccc(S(=O)(=O)N(Cc2ccccc2)c2ccccn2)cc1[N+](=O)[O-] | -14.9 | 
26 | O=Cc1cn(-c2ccccc2)nc1-c1ccccn1 | 21.2 | 

Row | SMILES | activity change, negative = inhibition [%] | Potency
27 | CC1(c2ccc3ccccc3c2)NC(=O)NC1=O (stereo unspecified) | 15.2 | 
28 | O=C1c2cccc3cccc(c23)C(=O)N1c1cccc(O)c1 | 8.72 | 
29 | CC(C)(C)c1ccc(C(=O)N2CCC(C(=O)N3CCCCC3)CC2)cc1 | -25.9 | 
30 | Cc1ccc(S(=O)(=O)N2CCN(C(=O)c3ccccc3-c3nc4ccccc4s3)CC2)c(C)c1 | -14.7 | 
31 | O=C1CN(C(=O)c2ccccc2F)C(c2ccc(F)cc2)c2cc(F)ccc2N1 (stereo unspecified) | 13 | 
32 | COCCN1CCN(C(=O)c2cc(COc3ccc(F)cc3Cl)on2)CC1 | 19.3 | 
33 | Clc1ccc2c(c1)C1=C(C(c3ccncc3)O2)C(c2ccc(Br)cc2)n2ncnc2N1 (stereo unspecified) |  | 3.29 µM (active)
34 | C=CCN(C(=O)Nc1ccc2c(c1)nc(C)n2C)c1ccccc1 | 128 | 
35 | COc1ccc(NC(=O)CCNC(=O)Cn2cnc3sc4c(c3c2=O)CCCC4)cc1OC | 14.1 | 
36 | CC(C)(C)c1ccc(OC2=CS(=O)(=O)c3ccccc32)cc1 |  | 9.28 µM (active)
37 | CCN1CCC2(CCN(Cc3cn[nH]c3-c3ccc(OC)c(F)c3)C2)C1 (stereo unspecified) |  | 10.4 µM (active)
38 | Cc1ccc(Oc2nc3ccccc3n3c(C)nnc23)cc1 | -7.96 | 
39 | COc1c(C)c2c(c(O)c1C/C=C(\C)CCC(=O)O)C(=O)OC2 |  | 1.61 µM (active)
40 | Cn1c(CCc2ccccc2)nnc1SCC(N)=O | 0.25 | 
41 | Cn1c(CC(=O)Nc2ccc(F)cc2)nnc1SCC(=O)NC1CCCCC1 | -8.17 | 
42 | COc1ccccc1/C=N/N1CCN(Cc2ccccc2Cl)CC1 | 39.7 | 
43 | Cc1cccc2sc(N(CCCN(C)C)C(=O)CCS(=O)(=O)c3ccccc3)nc12 | 5.57 | 
44 | CCc1cccc(C)c1NC(=O)COC(=O)CNC(=O)c1cccs1 | 34.6 | 
45 | COc1ccccc1NS(=O)(=O)c1ccc(C)c(C(=O)NCC(c2ccco2)N(C)C)c1 (stereo unspecified) | -7.32 | 
46 | O=c1[nH]c(N2CCN(Cc3ccc4c(c3)OCO4)CC2)nc2c1CCCC2 |  | 7.38 µM (active)
47 | COc1ccc(S(=O)(=O)N2CCOCC2)cc1C(=O)NC1CCCCC1 |  | 4.65 µM (active)
48 | Cc1cc(-c2ccc(/C=N/n3cnnc3)o2)c([N+](=O)[O-])cc1C | 7.32 | 
49 | NS(=O)(=O)c1ccc(CCNS(=O)(=O)c2cccc3cccnc23)cc1 |  | 1.17 µM (active)
50 | Cc1ccc(S(=O)(=O)N(C)c2ccc(OCC(=O)OCC(=O)N(CC#N)c3ccccc3)cc2)cc1 | 1.77 | 
51 | NC(=O)C1CCN(CC(O)CSc2ccc(F)cc2)CC1 (stereo unspecified) | 26.9 | 
